Data as given in the supplement of paper PMC9492666.
Counter-ions that a name gives are not always drawn.

How the values were obtained:
[1] = test system: HCC1937; test: relative cell viability, compound + erastin, vs DMSO (fraction of DMSO control); higher = less growth inhibition; settings: 72 h
[2] = test system: MDA-MB-231; test: as above; settings: 72 h
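Also: viability read by CCK-8 kit in 96-well plates, part of a combination screen pairing lipid-metabolism-targeting compounds with erastin.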

Row | SMILES | relative cell viability [1] | relative cell viability [2]
1 | O=C(Oc1ccc([N+](=O)[O-])cc1)N1CCC(C(O)(c2ccc3c(c2)OCO3)c2ccc3c(c2)OCO3)CC1 + CCOc1ccccc1-n1c(C(C)N2CCN(C(=O)COc3ccc(Cl)cc3)CC2)nc2ccccc2c1=O [erastin] | 0.556 | 0.641
2 | Cc1ccc(CN(CC(O)COc2cccc3[nH]ccc23)C(C)(C)C)cc1 (stereo not given) + CCOc1ccccc1-n1c(C(C)N2CCN(C(=O)COc3ccc(Cl)cc3)CC2)nc2ccccc2c1=O [erastin] | 0.731 | 0.846
3 | Cn1c2cc([S+](C)[O-])sc2c2cnn(Cc3cccc(N)c3)c(=O)c21 (stereo not given) + CCOc1ccccc1-n1c(C(C)N2CCN(C(=O)COc3ccc(Cl)cc3)CC2)nc2ccccc2c1=O [erastin] | 0.61 | 0.745
4 | CC(C)(CCCCCC(O)CCCCCC(C)(C)C(=O)O)C(=O)O + CCOc1ccccc1-n1c(C(C)N2CCN(C(=O)COc3ccc(Cl)cc3)CC2)nc2ccccc2c1=O [erastin] | 0.421 | 0.405
5 | COc1ccc2[nH]cc(CCNC(C)=O)c2c1 [Melatonine] + CCOc1ccccc1-n1c(C(C)N2CCN(C(=O)COc3ccc(Cl)cc3)CC2)nc2ccccc2c1=O [erastin] | 0.585 | 0.693
6 | CC(C)=CCC(O)C1=CC(=O)c2c(O)ccc(O)c2C1=O (single isomer, unassigned; (+)) [(+)-Shikonin] + CCOc1ccccc1-n1c(C(C)N2CCN(C(=O)COc3ccc(Cl)cc3)CC2)nc2ccccc2c1=O [erastin] | 0.159 | 0.494
7 | CC(=O)N1CCN(c2ccc(OCC3COC(Cn4ccnc4)(c4ccc(Cl)cc4Cl)O3)cc2)CC1 (stereo not given) [Ketoconazole] + CCOc1ccccc1-n1c(C(C)N2CCN(C(=O)COc3ccc(Cl)cc3)CC2)nc2ccccc2c1=O [erastin] | 0.884 | 0.602
8 | C[C@@H](Nc1nc(N[C@H](C)C(F)(F)F)nc(-c2cccc(Cl)n2)n1)C(F)(F)F [Vorasidenib] + CCOc1ccccc1-n1c(C(C)N2CCN(C(=O)COc3ccc(Cl)cc3)CC2)nc2ccccc2c1=O [erastin] | 0.607 | 0.68
9 | CCC(=O)O[C@]1(C(=O)SCF)[C@H](C)C[C@H]2[C@@H]3C[C@H](F)C4=CC(=O)C=C[C@]4(C)[C@@]3(F)[C@@H](O)C[C@@]21C [Fluticasone propionate] + CCOc1ccccc1-n1c(C(C)N2CCN(C(=O)COc3ccc(Cl)cc3)CC2)nc2ccccc2c1=O [erastin] | 0.967 | 0.545
10 | CC(C)OC(=O)C(C(=O)OC(C)C)=C1SC=CS1 [Malotilate] + CCOc1ccccc1-n1c(C(C)N2CCN(C(=O)COc3ccc(Cl)cc3)CC2)nc2ccccc2c1=O [erastin] | 0.459 | 0.644
11 | CC(C)OC(=O)CCC/C=C\C[C@@H]1[C@@H](CC[C@@H](O)CCc2ccccc2)[C@H](O)C[C@@H]1O [Latanoprost] + CCOc1ccccc1-n1c(C(C)N2CCN(C(=O)COc3ccc(Cl)cc3)CC2)nc2ccccc2c1=O [erastin] | 1 | 0.663
12 | CCN(CC)C(=O)N1CCN(C)CC1 [Diethylcarbamazine citrate] + CCOc1ccccc1-n1c(C(C)N2CCN(C(=O)COc3ccc(Cl)cc3)CC2)nc2ccccc2c1=O [erastin] | 0.729 | 0.907
13 | C[C@]12CC[C@@H](O)C[C@@H]1CC[C@@H]1[C@@H]2CC[C@]2(C)C(=O)CC[C@@H]12 [Androsterone] + CCOc1ccccc1-n1c(C(C)N2CCN(C(=O)COc3ccc(Cl)cc3)CC2)nc2ccccc2c1=O [erastin] | 0.763 | 0.564
14 | COC(=O)c1cc(Cl)c(O)c(S(=O)(=O)Nc2cc(-c3ccccc3)c(F)cc2F)c1 + CCOc1ccccc1-n1c(C(C)N2CCN(C(=O)COc3ccc(Cl)cc3)CC2)nc2ccccc2c1=O [erastin] | 0.728 | 0.806
15 | CC(C)=CCC[C@](C)(O)[C@H]1CC[C@]2(C)[C@@H]1[C@H](O)C[C@@H]1[C@@]3(C)CC[C@H](O)C(C)(C)[C@@H]3[C@@H](O)C[C@]12C [(20S)-Protopanaxatriol] + CCOc1ccccc1-n1c(C(C)N2CCN(C(=O)COc3ccc(Cl)cc3)CC2)nc2ccccc2c1=O [erastin] | 0.772 | 0.397
16 | O=C(CBr)c1ccc(O)cc1 [PTP Inhibitor I] + CCOc1ccccc1-n1c(C(C)N2CCN(C(=O)COc3ccc(Cl)cc3)CC2)nc2ccccc2c1=O [erastin] | 0.717 | 0.64
17 | COc1ccc2c(c1)c(CC(=O)O)c(C)n2C(=O)c1ccc(Cl)cc1 [Indometacin] + CCOc1ccccc1-n1c(C(C)N2CCN(C(=O)COc3ccc(Cl)cc3)CC2)nc2ccccc2c1=O [erastin] | 0.941 | 0.639
18 | Nc1cccc(S(=O)(=O)N2CCCN(S(=O)(=O)c3ccc4c(c3)OCCO4)CC2)c1 + CCOc1ccccc1-n1c(C(C)N2CCN(C(=O)COc3ccc(Cl)cc3)CC2)nc2ccccc2c1=O [erastin] | 0.817 | 0.553
19 | O=C(Nc1ccccc1)c1cc([N+](=O)[O-])ccc1Cl + CCOc1ccccc1-n1c(C(C)N2CCN(C(=O)COc3ccc(Cl)cc3)CC2)nc2ccccc2c1=O [erastin] | 0.71 | 0.706
20 | C[N+](C)(C)CC(O)CC(=O)[O-] (stereo not drawn) [L(-)-Carnitine] + CCOc1ccccc1-n1c(C(C)N2CCN(C(=O)COc3ccc(Cl)cc3)CC2)nc2ccccc2c1=O [erastin] | 0.781 | 0.91
21 | NC(=O)c1cnccn1 [Pyrazinamide] + CCOc1ccccc1-n1c(C(C)N2CCN(C(=O)COc3ccc(Cl)cc3)CC2)nc2ccccc2c1=O [erastin] | 0.791 | 0.948
22 | Oc1ccc2c(c1)OCO2 [Sesamol] + CCOc1ccccc1-n1c(C(C)N2CCN(C(=O)COc3ccc(Cl)cc3)CC2)nc2ccccc2c1=O [erastin] | 0.489 | 1.02
23 | CC(C)c1cc(C(C)C)c(CC(=O)NS(=O)(=O)Oc2c(C(C)C)cccc2C(C)C)c(C(C)C)c1 [Avasimibe] + CCOc1ccccc1-n1c(C(C)N2CCN(C(=O)COc3ccc(Cl)cc3)CC2)nc2ccccc2c1=O [erastin] | 0.508 | 0.791
24 | CCCCCCCCCc1ccc(B(O)O)cc1 [4-Nonylphenylboronic acid] + CCOc1ccccc1-n1c(C(C)N2CCN(C(=O)COc3ccc(Cl)cc3)CC2)nc2ccccc2c1=O [erastin] | 0.9 | 0.358
25 | CCOC(=O)C(C)(C)Oc1ccc(Cl)cc1 [Clofibrate] + CCOc1ccccc1-n1c(C(C)N2CCN(C(=O)COc3ccc(Cl)cc3)CC2)nc2ccccc2c1=O [erastin] | 0.801 | 0.653
26 | CN1c2ccccc2C(=O)Nc2cnc(Nc3ccc(N4CCC(O)CC4)cc3)nc21 + CCOc1ccccc1-n1c(C(C)N2CCN(C(=O)COc3ccc(Cl)cc3)CC2)nc2ccccc2c1=O [erastin] | 0.205 | 0.644
27 | CN(CCOc1ccc(CC2SC(=O)NC2=O)cc1)c1ccccn1 (stereo not given) [Rosiglitazone] + CCOc1ccccc1-n1c(C(C)N2CCN(C(=O)COc3ccc(Cl)cc3)CC2)nc2ccccc2c1=O [erastin] | 0.999 | 0.697
28 | O=C(NCCN1CCC2(CC1)C(=O)NCN2c1ccccc1)c1ccc2ccccc2c1 + CCOc1ccccc1-n1c(C(C)N2CCN(C(=O)COc3ccc(Cl)cc3)CC2)nc2ccccc2c1=O [erastin] | 0.392 | 0.589
29 | Cc1c(C)c2c(c(C)c1O)CCC(C)(COc1ccc(CC3SC(=O)NC3=O)cc1)O2 (stereo not given) [Troglitazone] + CCOc1ccccc1-n1c(C(C)N2CCN(C(=O)COc3ccc(Cl)cc3)CC2)nc2ccccc2c1=O [erastin] | 0.641 | 0.669
30 | NC(N)=N/N=C/c1cccc(Cl)c1Cl [Raphin1 acetate] + CCOc1ccccc1-n1c(C(C)N2CCN(C(=O)COc3ccc(Cl)cc3)CC2)nc2ccccc2c1=O [erastin] | 0.718 | 0.588
